# Reference: PubChem BioAssay AID1531 (NMMLSC, 2009)
# Out of some 290,000 compounds screened, about 3,300 (1.1%) were called active. The sample as a whole holds a higher share of actives than the screen did. Unmarked numbers belong to inactive results. Cut-off read from the data, not from the text of the source: active = binding response below about 67% or above about 130%; inconclusive = no clear call, values can overlap the other calls; inactive = in between.
# Biological target: Mitogen-activated protein kinase kinase kinase 2 (Homo sapiens) (UniProt Q9Y2U5)
# Assay: modulators of MEK5 binding to wildtype MEKK2, primary screen, biochemical, multiplex bead flow cytometry, Alexa488-MEK5 (AID 1531)
# Conditions: Alexa488-MEK5 binding to MEKK2 WT, at 10 µM, actives lie on both sides
row,SMILES,binding response (% of control)
1,c1csc(-c2nc(-c3ccncc3)no2)c1,94%
2,COc1ccc(SCCN2CCN(CC(C)C)CCC2=O)cc1,131%
3,COc1ccc(C(=O)N2CCCCC2C(=O)Nc2ccc(-n3nc(C)cc3C)cc2)o1 (configuration not stated),107%
4,CCCCCCCCCCOC(=O)Cn1c(COc2cccc(OC)c2)[n+](C)c2ccccc21,278% (active)
5,CCOC(=O)CCc1c(C)c(C#N)c2[nH]c3ccccc3n2c1=O,106%
6,Cc1ccc(C(=O)NCCN2CCOCC2)cc1C,99%
7,O=C(NCC(=O)N(c1ccccc1)C(C(=O)NCC1CCCO1)c1ccccc1)c1cccs1 (configuration not stated),103%
8,O=C(CN1CCN(C2CCCCC2)CC1)Nc1ccccc1N1CCCCC1,109%
9,CN(C)CCCN(C(=O)COc1ccccc1)c1nc2c(Cl)cccc2s1,338% (active)
10,O=C(c1ccccc1)c1ccc(C(=O)N2CCN(c3ccccc3)CC2)cc1,102%
11,COc1ccc(-c2c(NC(=O)c3ccco3)oc3ccc(Cl)cc3c2=O)cc1,104%
12,CCN(CC)CCN1C(=O)C2C(C(=O)Nc3ccc(Br)cc3)C3C=CC2(O3)C1C(=O)NC1CCCCC1 (configuration not stated),106%
13,CN(C)CCCNC(=O)/C=C/c1ccc(OCc2c(F)cccc2Cl)cc1,170% (active)
14,Cc1cc(OCC(=O)Nc2c(C)n(C)n(-c3ccccc3)c2=O)ccc1[N+](=O)[O-],97%
15,CCCCOC(=O)Cn1c(=O)n(CC(=O)OCCCC)c2cc(C)ccc21,97%
16,O=C1CC(N2CCN(c3ccc(F)cc3)CC2)C(=O)N1c1ccccc1 (configuration not stated),101%
17,O=C(NCCc1ccc(Cl)cc1Cl)c1cc([N+](=O)[O-])c[nH]c1=O,96%
18,O=C(NCCO)C(=O)NCC(c1ccc2c(c1)OCO2)N1CCN(c2ccc(F)cc2)CC1 (configuration not stated),99%
19,COc1ccc(C2CC(c3cccs3)=NN2c2nc(C)c(C(C)=O)s2)cc1OC (configuration not stated),63% [inhibitor] (active)
20,CCn1cc(C(=O)NCC(=O)NC(C)(C)CO)c(=O)c2cc3c(cc21)OCO3,101%
21,CCOC(=O)c1cc2occc2n1CC(=O)N1CCN(C(=O)c2ccco2)CC1,-8% [inhibitor] (active)
22,CCCOc1ccc(C(=O)C(CCC(CNCC)C(=O)c2ccc(OCCC)cc2)CNCC)cc1 (configuration not stated),188% (active)
23,CCc1cccc(C)c1NC(=S)N(CCCN1CCN(C)CC1)Cc1cccs1,100%
24,CCOc1ccc(CC(=O)NC2CCN(Cc3ccccc3)CC2)cc1,108%

row,SMILES,binding response (% of control)
1,CC(Sc1nnc(CNC(=O)c2ccccc2F)n1C)C(=O)Nc1nccs1 (configuration not stated),101%
2,COCCCNC(=O)/C=C/c1ccc(OCc2c(F)cccc2Cl)cc1,106%
3,Cc1cccc(OCC(O)CN2CCN(S(=O)(=O)c3ccc(C)cc3C)CC2)c1 (configuration not stated),95%
4,COc1ccc2nc(C)cc(Nc3cccc(C(=O)O)c3)c2c1,110%
5,COC(=O)c1c(-c2ccsc2)oc2ccc(-c3cc(OC)c(OC)c(OC)c3)cc12,96%
6,O=C(COC(=O)c1ccc(N2CCCC2=O)cc1)c1ccc(OC(F)F)cc1,0% [inhibitor] (active)
7,CN1C(=O)/C(=C\c2ccc(-c3ccccc3)o2)SC1=S,14% [inhibitor] (active)
8,CN1CCN(c2ccc(S(=O)(=O)N3CCCCC3)cc2NC(=O)Cc2ccccc2F)CC1,106%
9,CC(C)(C)c1nnc(NC(=O)C2c3ccccc3Oc3ccccc32)s1,39% [inhibitor] (active)
10,N#CCSc1nc(-c2ccccc2)nc2ccc(F)cc12,100%
11,CCOC(=O)C1CCN(C(=O)Cn2nc(C)c3c(C)n(-c4ccccc4)nc3c2=O)CC1,101%
12,COCCN1C=C2C(=O)C(C)(OC(=O)C3CCCC3)C(=O)C=C2C=C1c1ccsc1 (configuration not stated),164% (active)
13,Cc1c(C)c2ccc(OCC(=O)N3CCN(c4cccc(Cl)c4)CC3)cc2oc1=O,92%
14,N#Cc1c(Cl)nc(-c2cccnc2)nc1-c1ccccc1,106%
15,Cc1ccc(NC(=O)C/C(N)=N/O)cc1Cl,100%
16,COc1ccc(Oc2cn[nH]c2-c2ccc(OC)cc2O)cc1,98%
17,NC(N)=Nc1nc(-c2ccccc2)c2cc(Cl)ccc2n1,150% (active)
18,Cc1ccc(NC(=S)N(CCN2CCCCC2)Cc2ccco2)cc1C,97%
19,CCN(CC)c1ccc(/C=N/NC(=O)CNC(=O)c2cccs2)cc1,92%
20,CC1CN(C(=O)CCC(=O)NC2CCN(Cc3ccccc3)CC2)c2ccccc2O1 (configuration not stated),107%
21,CCCCC1(C(=O)OCC)NC(c2ccc(O)cc2)C2C(=O)N(c3ccccc3)C(=O)C21 (configuration not stated),99%
22,Cc1ccc(Sc2cc(C(=O)c3ccccc3C(=O)O)ccc2[N+](=O)[O-])cc1,95%
23,O=C(CN(Cc1ccccc1)C(=O)CCC(=O)Nc1ccccn1)NCCc1ccccc1,107%
